These results are taken from PubChem BioAssay (NCATS).

Calls of active or inactive are those of the source. The call rests on the fitted dose curve; in most records, active means well fitted inhibition curve with a large enough effect; inconclusive means small, poorly fitted or top-dose-only effect; inactive means flat fitted curve, though single readings scatter.
Potency means the concentration at half of the fitted maximal effect.

The target of the experiment is Luciferin 4-monooxygenase (Photinus pyralis) (UniProt P08659). In words: Primary firefly luciferase (FLuc) qHTS assay for identification of artifact compounds. (AID 1845220). Further: nearly all actives have a fitted effect of over 60% in size. The note with it: purified firefly luciferase, luminescence, 5 min; series mostly up to 54.1 µM; activity change, negative = inhibition: at the top concentration. The source says: PI: Alexander Tropsha Ph.D.
UNC Eshelman School of Pharmacy
University of North Carolina, Chapel Hill, North Carolina
Hits from high-throughput screening (HTS) of chemical libraries are often false positives due to their interference with the assay detection technology. In response to this problem, we generated the largest publicly available library of chemical liabilities and developed a free webtool to predict HTS artifacts, both of which are described herein. More specifically, we generated, curated, and integrated HTS datasets for thiol reactivity, redox activity, and luciferase (firefly and nano) activity. Using these curated datasets, we developed and validated several Quantitative Structure-Interference Relationship (QSIR) models to predict nuisance behavior. […] These models were employed for virtual profiling of the National Center for Advancing Translational Science's (NCATS) in-house library, and 256 compounds for each assay were selected for the experimental validation of nuisance behavior. The BA for these external predictions ranged from 58 to 78% for compounds within the applicability domains of the models. […] The models developed in this study, along with aggregation models previously developed by our group (SCAM Detective) were implemented in "Liability Predictor," an online tool which may be used as part of chemical library design or for triaging HTS hits. Both the models and the curated datasets are publicly available at https://liability.mml.unc.edu/.
SEQUENCE No. (e.g., 1, 2, 3, etc.); […] (e.g., Cells, Incubation, Reagent, etc.); VALUE; DESCRIPTION.
1; Reagent; 3 uL; Luciferase substrate mixture.
2; Compounds and control; 16 nL; Kalypsis pin tool (Wako USA) equipped with a 1536-well pin head.
4; Reagent; 1 uL; Luciferase enzyme.
6; Detection; Luminescence, ViewLux microplate reader.
NOTES (numbers refer to Sequence numbers above)
1. 3 uL of luciferase substrate mixture containing D-luciferin and ATP (final concentrations of 10 uM and 10 uM, respectively) in assay buffer (10 mM Mg-acetate, 0.01% Tween-20, 0.05% bovine serum albumin, 50 mM Tris acetate, pH 7.6) was dispensed into all wells of a 1536-well assay plate (solid-bottom white plate; Greiner Bio One, Monroe, NC).
2. A Wako Pin-tool (Wako Automation, Richmond, VA) was used to transfer 16 nL of compounds (consisting of 7-plates in qHTS format, final concentration range 18.3 nM to 114 uM) or control PTC124 (final concentration range 1.22 nM to 40 uM).
3. 15 min. incubation at room temperature protected from light.
4. 1 uL of luciferase enzyme (final concentration 10 nM, Photinus pyralis luciferase) or buffer was dispensed for a final assay volume of 4 uL.
5. Plates were centrifuged (121xg, 15 seconds) and incubated for 5 minutes.
6. Samples were read for luminescence on a ViewLux CCD imager (PerkinElmer). Data were normalized to no-enzyme (0% activity) and no-inhibitor (DMSO; 100%) controls and the resulting percent inhibition data were fitted to a 4-parameter Hill equation using NCATS in-house software.
`CC(=O)OCC(=O)Nc1cc(C#N)cc(NC(=O)COC(C)=O)c1Cl`: the “activity change, negative = inhibition” value is -1.98% (inactive).

Turning to `O=C(CCCCCCCCC#CI)Oc1ccccc1`, the result was inactive.

As to `CCNC(=O)NCCCOc1cccc(CN2CCCCC2)c1`, the “activity change, negative = inhibition” value was -5.33% (inactive).

As to `Nc1ncnc2n[nH]c(Nc3ccc(F)cc3)c12`, the “activity change, negative = inhibition” value is -0.576% (inactive).

With `CCN1CCN(c2cc(-c3ccc(F)cc3)c3c(n2)CCCCCC3)CC1`, the “activity change, negative = inhibition” value was 1.99% (inactive).

On to `OC1(c2ccc(Cl)c(C(F)(F)F)c2)CCN(CCCC(c2ccc(F)cc2)c2ccc(F)cc2)CC1`, for which the “activity change, negative = inhibition” value is 4.99% (inactive).

Turning to `C[C@H](CN1CCCC1)C(=O)c1ccc(C(F)(F)F)cc1`, the “activity change, negative = inhibition” value is -1.61% (inactive).

For `CC1c2ccccc2CN1NC(=O)c1ccc(Cl)c(S(N)(=O)=O)c1` (stereo not given), the “activity change, negative = inhibition” value was -15.5% (inactive).

Consider `CCCCCOc1ccc(C2SC(=O)NC2=O)cc1OCC` (stereo not given), for which the “activity change, negative = inhibition” value is -9.07% (inactive).

For `CC(=O)O[C@@H]1C(=O)O[C@@H]2[C@H]1OC(=O)[C@@H]2OC(C)=O`, the “activity change, negative = inhibition” value is -8.87% (inactive).

`Clc1ccc2c(c1)N=C(N1CCNCC1)c1ccccc1N2`: the compound was classed as inactive.

In the case of `CN1[C@@H]2CC[C@H]1CC(NC(=O)n1c(=O)[nH]c3ccccc31)C2` (stereo not given in full), the “activity change, negative = inhibition” value is -12.1% (inactive).

In the case of `O=C1NC(=O)/C(=C/c2ccc3c(c2)OC(F)(F)O3)S1`, the Potency was 9.53 µM (active).

For the compound `CC(=O)[C@H]1CC[C@H]2[C@@H]3C=CC4=CC(=O)CC[C@@]4(C)[C@@H]3CC[C@]12C`, the “activity change, negative = inhibition” value was -6.72% (inactive).

For `O=C1[C@@H]2[C@H]3CC[C@H](C3)[C@@H]2C(=O)N1CCCCN1CCN(c2ncccn2)CC1`, the “activity change, negative = inhibition” value is 3.29% (inactive).

As for `CC(C(O)c1ccccc1)N(C)CCOC(c1ccccc1)c1ccccc1` (stereo not given), the result was inactive.

As to `O=[N+]([O-])c1ccc(-c2nc(-c3ccc(F)cc3)c(-c3ccncc3)[nH]2)cc1`, the outcome was inactive.

As to `O=C1NC2CCCCN2C12CCN(CCCN1c3ccccc3CCc3ccc(Cl)cc31)CC2` (stereo not given), the “activity change, negative = inhibition” value was 4.07% (inactive).

Regarding `CC1CN(c2cc3c(cc2F)c(=O)c(C(=O)O)cn3-c2ccc(F)cc2F)CCN1` (stereo not given), the “activity change, negative = inhibition” value is -8.55% (inactive).

In the case of `CCOC(=O)c1ccc(OCCN2C[C@H](O)[C@@H](O)[C@H](O)[C@H]2CO)cc1`, the outcome was inactive.

As to `C=CC[N+]1([C@H]2C[C@H]3[C@@H]4CC[C@H]5C[C@H](OC(C)=O)[C@@H](N6CCCCC6)C[C@]5(C)[C@H]4CC[C@]3(C)[C@H]2OC(=O)CC)CCCCC1`, the “activity change, negative = inhibition” value is 1.77% (inactive).

For `O=C1NC(c2cccc([N+](=O)[O-])c2)=CCN1c1ccccc1O`, the “outcome” value is “inactive [at 25.7 µM]”.

Turning to `CC(C(=O)O)c1ccc(/C=C2\CCCCC2=O)cc1` (stereo not given), the Potency is 23.9 µM (active).

Consider `O=C(NN1CCCC1)NS(=O)(=O)c1ccc(Cl)cc1`, for which the “activity change, negative = inhibition” value was -8.79% (inactive).

Turning to `O=C(O)Cc1ccccc1Oc1ccc(Cl)cc1Cl`, the result was inactive.

Regarding `O=[N+]([O-])c1nccn1CO[C@@H](CO)[C@H](O)CO`, the “activity change, negative = inhibition” value was 1.12% (inactive).

As to `CCCN(CCC)C(=O)C(CCC(=O)OCCCN1CCN(CCOC(=O)Cc2c(C)n(C(=O)c3ccc(Cl)cc3)c3ccc(OC)cc23)CC1)NC(=O)c1ccccc1` (stereo not given), the “activity change, negative = inhibition” value was 2.94% (inactive).

Take `CO[C@]1(NC(=O)CSC(F)F)C(=O)N2C(C(=O)O)=C(CSc3nnnn3CCO)CO[C@H]21`: the compound was classed as inactive.

Regarding `O=C1CC[C@H](C(=O)N2CCCCC2)N1`, the outcome was inactive.

In the case of `C[N+]1(CC2COC(c3ccccc3)(c3ccccc3)O2)CCCCC1` (stereo not given), the “activity change, negative = inhibition” value was -29.5% [at 25.7 µM] (inactive).

Consider `COC(=O)C1=C(C)NC(COC(N)=O)=C(C(=O)OC(C)C)C1c1cccc(Cl)c1Cl` (stereo not given), for which the compound was classed as inactive.

In the case of `CCOC(=O)Cn1cccc1-c1nc(-c2ccc(OC)cc2)c(-c2ccc(OC)cc2)s1`, the “activity change, negative = inhibition” value is -3.52% (inactive).

Take `CN(CC1(C)CCCO1)S(=O)(=O)c1ccc(Cl)c(S(N)(=O)=O)c1` (stereo not given): the “activity change, negative = inhibition” value was -2.87% (inactive).

With `Cn1cc(S(C)=O)c(=O)c2ccc(F)cc21` (stereo not given), the “activity change, negative = inhibition” value was -8.08% (inactive).

On to `CCN(CC)CCOc1ccc(/C(=C(\Cl)c2ccccc2)c2ccccc2)cc1`, for which the compound was called inactive.

As to `CC(=O)Nc1ccn(C2COC(COC(=O)c3ccccc3)O2)c(=O)n1` (stereo not given), the “activity change, negative = inhibition” value is 1.7% (inactive).

Consider `COc1ccccc1N1CCN(CCN2C(=O)CC3(CCCC3)CC2=O)CC1`, for which the “activity change, negative = inhibition” value was 3.41% (inactive).

Turning to `CCC(C(=O)NC(=O)NC(C)=O)c1ccccc1` (stereo not given), the result was inactive.

Consider `CO/N=C(/C(=O)N[C@@H]1C(=O)N2C(C(=O)O)=C(Cn3nnc(C)n3)CS[C@H]12)c1csc(N)n1`, for which the “activity change, negative = inhibition” value was 4.82% (inactive).

On to `CCOC(=O)c1ccc(NC(=O)CN2CCCCC2)cc1`, for which the compound was classed as inactive.
